# Reference: PubChem BioAssay
# Molecular target: Tumor necrosis factor receptor superfamily member 10B (Homo sapiens) (UniProt O14763)
# Test: viability loss of caspase-8 NB7 cells with TRAIL – with/without TRAIL, luminescence panel, confirmation (AID 651596)
# Conditions: NB7 neuroblastoma + caspase-8, TRAIL sensitization, NB7 Caspase-8, with TRAIL, mean of runs, at 10 µM, stronger effect = higher value
# Tumor necrosis factor receptor superfamily member 10B (Homo sapiens), sequence (O14763 whole entry, looked up): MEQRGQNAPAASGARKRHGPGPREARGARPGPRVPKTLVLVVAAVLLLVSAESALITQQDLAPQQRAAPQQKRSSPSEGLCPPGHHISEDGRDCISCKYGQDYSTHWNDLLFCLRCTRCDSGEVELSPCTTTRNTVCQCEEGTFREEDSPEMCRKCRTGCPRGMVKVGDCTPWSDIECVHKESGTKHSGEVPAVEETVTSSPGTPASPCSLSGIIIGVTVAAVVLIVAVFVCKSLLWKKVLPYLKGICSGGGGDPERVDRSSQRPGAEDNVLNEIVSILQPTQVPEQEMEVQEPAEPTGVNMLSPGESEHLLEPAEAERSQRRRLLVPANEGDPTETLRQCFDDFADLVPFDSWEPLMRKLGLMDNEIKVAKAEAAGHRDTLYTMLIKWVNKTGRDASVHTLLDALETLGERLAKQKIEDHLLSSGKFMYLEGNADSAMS
row,Compound,activity
1,O=C(/C=C/c1ccco1)Nc1ccc2c(c1)OCCO2,71.8%
2,CNc1ncnc(Sc2nc(N)nc3nc[nH]c23)c1[N+](=O)[O-],72%
3,Cc1cccc(NC(=O)c2ccc3c(Cl)c4c(nc3c2)CCCC4)n1,77.1%
4,COc1ccc(C)cc1NC(=O)CN(Cc1nnc(-c2ccc(Cl)cc2)o1)C1CCCC1,76.7%
5,Fc1cccc(/C=N/Nc2nncc3ccccc23)c1,79.5%
6,C/C(=N\NC(=O)c1ccccc1F)c1cccc(NC(=O)c2ccc(C)cc2)c1,59.8%
7,O=C(/C=C/Nc1ccccc1)c1ccccc1,63.1%
8,COc1ccc(NC(=O)c2ccccn2)cc1,75%
9,CCOc1ccc2nc(N3C(=O)CNC3=S)sc2c1,65.2%
10,O=C(OCc1cc(=O)oc2cc(O)ccc12)c1cc(S(=O)(=O)N2CCOCC2)ccc1F,84.1%
11,O=c1c2ccccc2oc2ccc(NCCCn3ccnc3)cc12,44%
12,Cc1ccc(S(=O)(=O)NC(=O)NC2=NC(C)(C)N(c3ccc(Cl)c(Cl)c3)C(N)=N2)cc1,77.4%
13,CC(=O)Nc1ccc2nc(-c3ccccc3)cn2c1,46.1%
14,NC(Cc1ccc(C(F)(F)F)cc1)c1csc(NC(=O)Nc2ccccc2Oc2ccccc2)n1 (stereo not given),75.1%
15,Cc1ccc(-n2c(-c3ccc(Br)cc3)c[n+]3c2CCc2ccc4cccnc4c2-3)cc1,70.2%
16,Cc1nn(-c2ccccc2)c(C)c1/C=N/NC(=O)c1cc(-c2ccc(Cl)s2)[nH]n1,70.1%
17,Cc1cc(Br)ccc1OCCCCNCCO,28.1%
18,COc1ccc(-c2csc(NC(=O)C3CCN(c4ncnc5sc(C)c(C)c45)CC3)n2)cc1OC,84.3%
19,CN1CCN(c2ccc3sc(-n4ccc5ccccc54)nc3c2)CC1,76.2%
20,COc1cccc(N=c2oc3ccc(OC)cc3cc2-c2nc3ccccc3[nH]2)c1,12.8%

row,Compound,activity
1,O=C(c1ccccc1)n1c(=S)nc2ccccn21,86.2%
2,COc1ccccc1-c1cc(C(=O)NC2CCN(C)CC2)c2ccc(Cl)c(C)c2n1,89.2%
3,Cc1cc(C)c(C)c(S(=O)(=O)N2CCN(CC(=O)c3c(N)n(Cc4ccccc4)c(=O)n(C)c3=O)CC2)c1C,76.3%
4,Cc1cccc(-n2ncc3c(N4CCCC4)ncnc32)c1,75.4%
5,C=CCN=c1scc(-c2ccccc2)n1/N=C/c1ccccn1,37.6%
6,O=C(NC(=S)Nc1nc2ccc(F)cc2s1)c1ccco1,85.3%
7,Cc1nc(NC(=S)NC(=O)c2ccccc2)sc1C,57.1%
8,Cc1cc(=O)n2[nH]c(-c3ccc(F)cc3)nc2n1,44.8%
9,C=C(C)CSc1nnc2n(C)c(=O)c3c4c(sc3n12)CCC4,61.6%
10,CCCCCN=Cc1c(C)[nH]n(-c2nc3ccccc3s2)c1=O,95.5%
11,Nc1nnnn1/N=C/C(Br)=C/c1ccccc1,68.6%
12,O=c1[nH]c(/C(=N\O)c2ccccc2)no1,88.8%
13,COc1ccc(C(=O)Nc2ccc3c(c2)OCCO3)cc1,77.6%
14,Cc1cc(C(=O)Nc2sc3c(c2C#N)CCC(C)C3)no1 (stereo not given),58.6%
15,Cc1cc(NCCCn2ccnc2)n2ncc(-c3ccc(Cl)cc3)c2n1,45.8%
16,CCN1CCN(c2c(Cl)cccc2NC(=O)c2ccc([N+](=O)[O-])o2)CC1,52.3%
17,C#Cc1ccc([C@H]2C=C(C(=O)Nc3ccccc3)O[C@@H](OCc3ccc(CO)cc3)C2)cc1,92%
18,COc1cc2nc(N3CCNCC3)nc(N)c2cc1OC,27.5%
19,COc1ccc(C(C(=O)NC2CCCCC2)N(C(=O)CCl)c2ccc(C)cc2)cc1 (stereo not given),99.5%
20,CCC1=NN(C(=O)c2cccc(Br)c2)C(O)(c2ccc(Br)cc2)C1 (stereo not given),19.9%

# Tested on: not listed separately
# Test: as above
# Conditions: NB7 neuroblastoma + caspase-8, without TRAIL, NB7 Caspase-8, without TRAIL, mean of runs, at 10 µM
row,Compound,activity
1,O=C(/C=C/c1ccco1)Nc1ccc2c(c1)OCCO2,65.1%
2,CNc1ncnc(Sc2nc(N)nc3nc[nH]c23)c1[N+](=O)[O-],77.6%
3,Cc1cccc(NC(=O)c2ccc3c(Cl)c4c(nc3c2)CCCC4)n1,80%
4,COc1ccc(C)cc1NC(=O)CN(Cc1nnc(-c2ccc(Cl)cc2)o1)C1CCCC1,92%
5,Fc1cccc(/C=N/Nc2nncc3ccccc23)c1,78.8%
6,C/C(=N\NC(=O)c1ccccc1F)c1cccc(NC(=O)c2ccc(C)cc2)c1,71.5%
7,O=C(/C=C/Nc1ccccc1)c1ccccc1,44.8%
8,COc1ccc(NC(=O)c2ccccn2)cc1,69.8%
9,CCOc1ccc2nc(N3C(=O)CNC3=S)sc2c1,60.6%
10,O=C(OCc1cc(=O)oc2cc(O)ccc12)c1cc(S(=O)(=O)N2CCOCC2)ccc1F,70.9%
11,O=c1c2ccccc2oc2ccc(NCCCn3ccnc3)cc12,30.3%
12,Cc1ccc(S(=O)(=O)NC(=O)NC2=NC(C)(C)N(c3ccc(Cl)c(Cl)c3)C(N)=N2)cc1,84.2%
13,CC(=O)Nc1ccc2nc(-c3ccccc3)cn2c1,52.6%
14,NC(Cc1ccc(C(F)(F)F)cc1)c1csc(NC(=O)Nc2ccccc2Oc2ccccc2)n1 (stereo not given),93.7%
15,Cc1ccc(-n2c(-c3ccc(Br)cc3)c[n+]3c2CCc2ccc4cccnc4c2-3)cc1,63%
16,Cc1nn(-c2ccccc2)c(C)c1/C=N/NC(=O)c1cc(-c2ccc(Cl)s2)[nH]n1,72.8%
17,Cc1cc(Br)ccc1OCCCCNCCO,41.9%
18,COc1ccc(-c2csc(NC(=O)C3CCN(c4ncnc5sc(C)c(C)c45)CC3)n2)cc1OC,62.9%
19,CN1CCN(c2ccc3sc(-n4ccc5ccccc54)nc3c2)CC1,64.5%
20,COc1cccc(N=c2oc3ccc(OC)cc3cc2-c2nc3ccccc3[nH]2)c1,18.1%

row,Compound,activity
1,O=C(c1ccccc1)n1c(=S)nc2ccccn21,85.5%
2,COc1ccccc1-c1cc(C(=O)NC2CCN(C)CC2)c2ccc(Cl)c(C)c2n1,86%
3,Cc1cc(C)c(C)c(S(=O)(=O)N2CCN(CC(=O)c3c(N)n(Cc4ccccc4)c(=O)n(C)c3=O)CC2)c1C,79.4%
4,Cc1cccc(-n2ncc3c(N4CCCC4)ncnc32)c1,73.6%
5,C=CCN=c1scc(-c2ccccc2)n1/N=C/c1ccccn1,24.8%
6,O=C(NC(=S)Nc1nc2ccc(F)cc2s1)c1ccco1,77.4%
7,Cc1nc(NC(=S)NC(=O)c2ccccc2)sc1C,57%
8,Cc1cc(=O)n2[nH]c(-c3ccc(F)cc3)nc2n1,42.6%
9,C=C(C)CSc1nnc2n(C)c(=O)c3c4c(sc3n12)CCC4,63.9%
10,CCCCCN=Cc1c(C)[nH]n(-c2nc3ccccc3s2)c1=O,95.9%
11,Nc1nnnn1/N=C/C(Br)=C/c1ccccc1,88.8%
12,O=c1[nH]c(/C(=N\O)c2ccccc2)no1,89.6%
13,COc1ccc(C(=O)Nc2ccc3c(c2)OCCO3)cc1,70%
14,Cc1cc(C(=O)Nc2sc3c(c2C#N)CCC(C)C3)no1 (stereo not given),52.6%
15,Cc1cc(NCCCn2ccnc2)n2ncc(-c3ccc(Cl)cc3)c2n1,48.5%
16,CCN1CCN(c2c(Cl)cccc2NC(=O)c2ccc([N+](=O)[O-])o2)CC1,61.3%
17,C#Cc1ccc([C@H]2C=C(C(=O)Nc3ccccc3)O[C@@H](OCc3ccc(CO)cc3)C2)cc1,93.4%
18,COc1cc2nc(N3CCNCC3)nc(N)c2cc1OC,0.125%
19,COc1ccc(C(C(=O)NC2CCCCC2)N(C(=O)CCl)c2ccc(C)cc2)cc1 (stereo not given),99.3%
20,CCC1=NN(C(=O)c2cccc(Br)c2)C(O)(c2ccc(Br)cc2)C1 (stereo not given),22.4%
